Assay [1] can be described thus: qHTS assay for small molecule agonists of the p53 signaling pathway (AID 651631; calls by dose curve; further: nearly all actives have a fitted effect of over 15% in size). The settings on record: HCT-116 p53RE-bla reporter, beta-lactamase FRET ratio, 16 h; series mostly up to 73.3 µM. In outline: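 p53RE-bla HCT-116 cells; compounds 16 h, 37 °C; LiveBLAzer B/G FRET substrate 2 h RT; fluorescence intensity read-out, qHTS format.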
On the technique in general: Quantitative high-throughput screening tests each substance at several concentrations.

Assay [2] in a line: qHTS assay for small molecules that induce genotoxicity in human embryonic kidney cells expressing luciferase-tagged ATAD5 (AID 651632). Further: nearly all actives have a fitted effect of over 15% in size. Conditions: HEK293T ATAD5-luciferase induction, 16 h; series mostly up to 83.3 µM. An outline of the steps: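 Test compounds were delivered by pin tool onto HEK293T reporter cells (2,000/well) expressing ATAD5 fused to luciferase. After 16 hr at 37C, 5% CO2, Amplite was added for 30 min at room temperature and luminescence was measured.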

The nature of assay [3]: qHTS assay for small molecule agonists of the p53 signaling pathway - cell viability (AID 651633; calls by dose curve; further: nearly all actives have a fitted effect of over 30% in size). Conditions: p53RE-bla HCT-116 viability, ATP luminescence, 16 h; series mostly up to 83.3 µM. An outline of the steps:
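p53RE-bla cells were treated with compound for 16 hours at 37 C. Cytotoxicity was then measured as CellTiter-Glo luminescence after 30 min at room temperature.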

A short description of assay [4]: qHTS assay for small molecules that induce genotoxicity in human embryonic kidney cells expressing luciferase-tagged ATAD5 - cell viability (AID 651634; calls by dose curve; further: nearly all actives have a fitted effect of over 25% in size). The settings on record: HEK293T ATAD5-luc cells viability, CellTiter-Fluor, 15.5 h; series mostly up to 83.3 µM. An outline of the steps: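 Quantitative high-throughput format. HEK293T cells expressing ATAD5 fused to luciferase were plated at 2,000 cells/well and treated 15.5 hr with compound versus DMSO. Viability was determined by fluorescent live-cell protease substrate, 30 min at 37C.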

Assay [5] in a line: qHTS assay for small molecule disruptors of the mitochondrial membrane potential - cell viability (AID 720634; calls by dose curve;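 further: human HepG2 liver cancer cells; nearly all actives have a fitted effect of over 20% in size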). Conditions: HepG2 viability, ATP luminescence (CellTiter-Glo), 1 h; series mostly up to 83.2 µM. In outline:
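Same-well counter-screen: following the MMP dye addition, CellTiter-Glo was added to 1 hr compound-treated HepG2 cells and luminescence read after 30 min at room temperature.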

Assay [6] can be described thus: qHTS assay for small molecule disruptors of the mitochondrial membrane potential (AID 720635). Further: potency means the concentration at half of the fitted maximal effect. Conditions: HepG2 mitochondrial membrane potential, Mito-MPS dye ratio; series mostly up to 83.2 µM. An outline of the steps:
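HepG2 cells exposed to compound 1 hr at 37C, then Mito-MPS dye 30 min. Ratio read of aggregate (540/590 nm) versus monomer (490/535 nm) fluorescence.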

Assay [7] is described as follows: qHTS assay to test for compound auto fluorescence at 590 nm (red) in HepG2 cells (AID 720674). The settings on record: HepG2 autofluorescence, red 540/590 nm, 1 h; series mostly up to 46 µM. In outline: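 HepG2 cells, 2,000 per well in MEM with 10% FBS, attached overnight at 37 C, then got 23 nL compound or DMSO. After 1 hr at 37 C, 5% CO2, red fluorescence was read at 540/590 nm against Rose Bengal sodium as reference.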

A short description of assay [8]: qHTS assay to test for compound auto fluorescence at 535 nm (green) in HepG2 cells (AID 720675). Conditions: green autofluorescence 485/535 nm, 1 h; series mostly up to 46 µM.
Assay [9] is described as follows: qHTS assay to test for compound auto fluorescence at 460 nm (blue) in HEK293 cells (AID 720678). The settings on record: blue autofluorescence 405/460 nm; series mostly up to 46 µM. An outline of the steps: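 Intrinsic compound fluorescence is recorded in live HEK293 cultures after overnight incubation at 37C, 5% CO2, using excitation 405 nm and emission 460 nm. Values are referenced to triamterene.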

The nature of assay [10]: qHTS assay to test for compound auto fluorescence at 590 nm (red) in HEK293 cells (AID 720679). Conditions: red autofluorescence 540/590 nm; series mostly up to 46 µM. In outline: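 Red autofluorescence, HEK293 cells: 2,000 cells/well; attach 4-5 hr 37C; add 23 nL cpd or DMSO; incubate o/n 37C 5% CO2; read Ex540/Em590; Rose Bengal sodium reference.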
The nature of assay [11]: qHTS assay to test for compound auto fluorescence at 535 nm (green) in HEK293 cells (AID 720680). Conditions: green autofluorescence 485/535 nm; series mostly up to 46 µM.
Assay [12] can be described thus: qHTS assay to test for compound auto fluorescence at 460 nm (blue) in HEK293 cell free culture (AID 720681). The settings on record: cell-free medium, autofluorescence 405/460 nm (blue); series mostly up to 46 µM. An outline of the steps: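 Compounds were added to cell-free DMEM with 10% FBS and fluorescence read directly. The blue channel used 405 nm excitation and 460 nm emission, with triamterene as the reference fluorophore.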

The nature of assay [13]: qHTS assay to test for compound auto fluorescence at 535 nm (green) in HEK293 cell free culture (AID 720682). Conditions: cell-free medium, green autofluorescence 485/535 nm, stronger effect = higher value; series mostly up to 46 µM. In outline: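 Cell-free medium (DMEM, 10% FBS) receives compound or DMSO by pintool. Plate read directly at Ex 485/Em 535 nm. Signal converted to fluorescein equivalency.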

A short description of assay [14]: qHTS assay to test for compound auto fluorescence at 590 nm (red) in HEK293 cell free culture (AID 720683). The settings on record: cell-free medium autofluorescence, Ex540/Em590 red; series mostly up to 46 µM. In outline:
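Cell-free wells of DMEM with 10% FBS received compound, and intrinsic fluorescence was read at excitation/emission 540/590 nm. Values expressed as equivalence to Rose Bengal sodium.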

Assay [15] in a line: qHTS assay to test for compound auto fluorescence at 590 nm (red) in HepG2 cell free culture (AID 720684). Conditions: cell-free medium autofluorescence, red 540/590 nm; series mostly up to 46 µM. In outline:
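Rose Bengal sodium served as the reference for red signal. Test compounds were dispensed into serum-containing MEM (10% FBS) without cells, and plates were read at 540/590 nm.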

Assay [16] in a line: qHTS assay to test for compound auto fluorescence at 460 nm (blue) in HepG2 cell free culture (AID 720685). Conditions: Cell-free culture medium, blue autofluorescence 405/460 nm; series mostly up to 46 µM. An outline of the steps:
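Cell-free plates of MEM plus 10% FBS received 23 nL compound or DMSO vehicle; blue-channel (405/460 nm) intensity scored against triamterene as reference fluorophore.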

Assay [17] in a line: qHTS assay to test for compound auto fluorescence at 460 nm (blue) in HepG2 cells (AID 720687). Conditions: autofluorescence 405/460 nm, 1 h; series mostly up to 46 µM. In outline: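 HepG2 cells in MEM with 10% FBS, attached overnight at 37 C, were exposed to compound or DMSO for 1 hr at 37 C, 5% CO2. Blue fluorescence was read at 405/460 nm, with triamterene as reference fluorophore.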

In assay [18] the target is Glucocorticoid receptor (Homo sapiens) (UniProt P04150). In words: qHTS assay to identify small molecule agonists of the glucocorticoid receptor (GR) signaling pathway (AID 720691; active means well fitted activation curve with a large enough effect in the signal ratio in the repeat runs, not every such curve was filed as active; the % refers to the signal ratio). Conditions: GR-bla HeLa, beta-lactamase reporter ratio, 18 h; activation: at 62.4 µM (top of the series). An outline of the steps:
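A HeLa cervical cancer line expressing GR and a glucocorticoid response element-driven beta-lactamase gene is treated with compounds for 18 h; LiveBLAzer B/G FRET substrate is then applied and fluorescence read.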

For assay [19] the target is unchanged. In words: qHTS assay to identify small molecule antagonists of the glucocorticoid receptor (GR) signaling pathway (AID 720692; active means well fitted inhibition curve with a large enough effect in the signal ratio in the repeat runs, not every such curve was filed as active; the % refers to the signal ratio). Conditions: GR-bla HeLa, beta-lactamase FRET ratio, dexamethasone-stimulated, 18 h; series mostly up to 58.5 µM. An outline of the steps: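 GRE-bla HeLa line, dex-stimulated (5 nM final). Compound exposure 18 h, 37 C. Beta-lactamase FRET read after 2 h RT substrate.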

A short description of assay [20]: qHTS assay to test for compound auto fluorescence at 535 nm (green) in HepG2 cell free culture (AID 720686). Conditions: Cell-free medium, green autofluorescence 485/535 nm; series mostly up to 46 µM.

Results filed as inconclusive are left out. The source made the active and inactive calls. Unless noted, the call rests on the fitted dose curve; in most records, active means well fitted curve in the direction sought with a large enough effect in the repeat runs; inconclusive means weak or mixed curves; inactive means no such curve, though single readings can be large; an effect the other way counts as inactive or inconclusive.

Sequence of Glucocorticoid receptor (Homo sapiens) (P04150 whole entry, looked up): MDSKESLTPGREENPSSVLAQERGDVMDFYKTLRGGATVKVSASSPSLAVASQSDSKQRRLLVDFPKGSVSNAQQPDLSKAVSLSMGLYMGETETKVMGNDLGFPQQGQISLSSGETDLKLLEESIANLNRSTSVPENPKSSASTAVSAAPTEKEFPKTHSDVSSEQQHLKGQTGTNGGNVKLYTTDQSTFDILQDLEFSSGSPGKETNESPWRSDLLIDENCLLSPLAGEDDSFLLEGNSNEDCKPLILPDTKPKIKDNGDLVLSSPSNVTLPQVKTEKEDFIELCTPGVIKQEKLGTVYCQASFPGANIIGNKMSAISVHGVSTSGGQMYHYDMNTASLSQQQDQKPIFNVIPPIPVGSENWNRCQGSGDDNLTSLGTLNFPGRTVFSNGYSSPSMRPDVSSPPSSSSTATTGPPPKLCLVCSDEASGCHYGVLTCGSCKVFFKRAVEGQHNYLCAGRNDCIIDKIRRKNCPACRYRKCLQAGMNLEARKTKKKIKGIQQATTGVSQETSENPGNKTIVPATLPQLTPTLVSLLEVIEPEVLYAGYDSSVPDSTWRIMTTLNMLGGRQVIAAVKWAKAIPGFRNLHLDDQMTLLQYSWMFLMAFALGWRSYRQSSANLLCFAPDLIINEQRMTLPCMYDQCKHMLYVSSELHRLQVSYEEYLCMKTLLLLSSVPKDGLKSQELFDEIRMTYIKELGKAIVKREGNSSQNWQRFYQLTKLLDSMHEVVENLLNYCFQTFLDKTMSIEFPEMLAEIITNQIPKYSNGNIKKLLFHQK

With `C/C(=C\C(=O)OCCCCCCCCC(=O)O)C[C@@H]1OC[C@H](C[C@@H]2O[C@H]2[C@@H](C)[C@H](C)O)[C@@H](O)[C@H]1O`, the Potency result in [1], in assay [2], in assay [3], in assay [4], in assay [5] and in [6] was “inactive” each time. In addition, the Potency entry in [8], in assay [9], in assay [12], in assay [16], in assay [17] and in assay [18] was “inactive” in each case. The Potency result in assay [19] was “inactive”. The outcome in [7], in assay [10], in assay [11], in assay [13], in assay [14] and in assay [15] was inactive.
With `COc1ccc(/C=C/C(=O)O)cc1`, the Potency entry in assay [1], in assay [2], in assay [3], in [4], in assay [5] and in assay [6] was “inactive” throughout. For the same compound, the Potency result in assay [8], in assay [9], in assay [12], in assay [16], in [17] and in [18] was “inactive” each time. Further, the Potency entry in [19] was “inactive”. Further, the result in assay [7], in assay [10], in assay [11], in assay [13], in assay [14] and in [15] was inactive.
With `C=C1[C@H](CO)[C@@H](O)C[C@@H]1n1cnc2c(=O)[nH]c(N)nc21`, the Potency entry in assay [1], in [2], in [3], in assay [4], in [5] and in assay [6] was “inactive” in each case. Moreover, the Potency result in [8], in assay [9], in assay [12], in [16], in assay [20] and in [17] was “inactive” in each case. Further, the Potency entry in assay [18] and in [19] was “inactive” each time. The outcome in assay [7], in assay [10], in assay [11], in [13] and in assay [14] was inactive.
As for `COC(=O)C(CN)c1c[nH]c2ccc(OC)cc12` (centres undefined), the Potency entry in assay [1], in assay [2], in assay [3], in assay [4], in [5] and in assay [6] was “inactive” throughout. For the same compound, the Potency result in [8], in [9], in assay [12], in assay [16], in [20] and in assay [17] was “inactive” each time. Moreover, the compound was classed as inactive in [7], in [10], in assay [11], in [14] and in assay [15].
Regarding `OCC1(CO)COC(C(Cl)(Cl)Cl)OC1`, the Potency result in assay [1], in [2], in assay [3], in [4], in [5] and in assay [6] was “inactive” in each case. Also, the Potency result in assay [8], in [9], in assay [12], in assay [16], in assay [17] and in assay [18] was “inactive” in each case. Also, the call in assay [7], in assay [10], in assay [11], in assay [13], in assay [14] and in assay [15] was inactive.
For `CCN(CC)CCOC[C@H]1O[C@@H](O)[C@H](OCCN(CC)CC)[C@@H](O)[C@@H]1O`, the Potency entry in [1], in [2], in [3], in assay [4], in assay [5] and in assay [6] was “inactive” each time. Also, the Potency result in [8], in [9], in assay [12], in assay [16], in [17] and in assay [18] was “inactive” each time. In assay [19], the Potency result is “inactive”. Further, the result in assay [7], in [10], in assay [11], in assay [13], in assay [14] and in assay [15] was inactive.
On to `CC12CCC(C[N+](C)(CCC[N+](C)(C)C)C1)C2(C)C` (centres undefined), for which the Potency result in assay [1], in assay [2], in assay [3], in assay [4], in assay [5] and in assay [6] was “inactive” each time. The Potency result in [8], in assay [9], in assay [12], in assay [16], in assay [20] and in [17] was “inactive” in each case. For the same compound, the outcome in assay [7], in [10], in assay [11], in assay [14] and in assay [15] was inactive.
With `N=C(N)c1ccc(/C=C/c2ccc(C(=N)N)cc2O)cc1`, the Potency result in assay [1], in [2], in assay [3], in assay [4], in assay [5] and in assay [8] was “inactive” each time. In addition, the Potency entry in assay [9], in assay [12], in assay [16], in [20] and in assay [17] was “inactive” in each case. The Potency in [6] is 1970 nM (active). The outcome in [7], in assay [10], in assay [11], in [14] and in assay [15] was inactive.
With `O=S(=O)(O)CC(S)CS` (centres undefined), the Potency result in assay [1], in assay [2], in [3], in [4], in assay [5] and in assay [6] was “inactive” each time. For the same compound, the Potency entry in [8], in assay [9], in assay [12], in assay [16], in assay [20] and in [17] was “inactive” throughout. Further, the Potency entry in [18] and in assay [19] was “inactive” each time. The compound was classed as inactive in assay [7], in [10], in assay [11], in assay [13] and in assay [14].

(Values after PubChem BioAssay (Tox21).)
